# Measured values from PubChem BioAssay (NCATS).
# Records with an inconclusive call do not appear. A number with no mark means an inactive call. Activity calls are given as the source filed them. Calls come from the whole dose curve; as a rule, active = well fitted cell-killing curve with a large enough effect; inconclusive = small, poorly fitted or top-dose-only effect; inactive = flat fitted curve, though single readings scatter. Positions of bridges follow the written chain, without caps; N, C: chain ends. Non-standard residues stand in square brackets, D forms with d. Residues, ends and D or L forms follow the SMILES beside them. ξ: configuration not given here. *: point of attachment. Octanoyl(6-Me) = CCC(C)CCCCC(=O)*; ξThr(3R) = C[C@@H](O)C(N)C(=O)O; dDab = NCC[C@@H](N)C(=O)O; Dab = NCC[C@H](N)C(=O)O; Cbz = O=C(OCc1ccccc1)*
# Experiment: qHTS of pediatric cancer cell lines to identify multiple opportunities for drug repurposing: Primary screen for control Hh wild type fibroblast cells (AID 1347106); note: nearly all actives have a fitted effect of over 55% in size;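 for activity change, negative = cytotoxic: a drop in luminescence marks cytotoxicity and a rise apparent proliferation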
# Conditions: Hh wild-type fibroblast viability, CellTiter-Glo luminescence, 48 h; series mostly up to 46 µM; activity change, negative = cytotoxic: at the top concentration
# Description: Drug repurposing or repositioning has been offered as a strategy for drug development in oncology programs. This approach has special potential for childhood cancers and other rare or orphan diseases, where the expected return on new drug development has been a disincentive to pharmaceuticals.
# In this project we exploit the poly-pharmacology of drugs to discover new indications via phenotypic screening of a panel of 19 well-characterized cell lines derived from solid tumors seen in children and adolescents. The goal is to identify approved drugs with previously unrecognized anticancer properties that has the potential to reveal new mechanisms and biological processes involved in carcinogenesis or drug resistance. We employed a titration-based paradigm (quantitative high-throughput screening or qHTS), where all compounds were tested at multiple concentrations for their effect on cell viability. Concentration-response curves (CRCs) were derived directly from the primary screen, and both potency and efficacy values were used to identify compounds with robust bioactivity profiles. We screened the NIH Chemical Genomics Center (NCGC) Pharmaceutical Collection (NPC) and Mechanism Interrogation Plate (MIPE) small molecule collections of approved and investigational compounds against these cell lines; and measured metabolically active cells after 48 hours of compound treatment as a proxy for cell viability.
# Assay Submitter: Nathalia J. Martinez, National Center for Advancing Translational Sciences, National Institutes of Health, Rockville, MD, USA; email: natalia.martinez@nih.gov
# [1] Shen, M et al. Quantitative high-throughput phenotypic screening of pediatric cancer cell lines identifies multiple opportunities for drug repurposing. Oncotarget 2017 Dec 19;9(4):4758-4772. PMID 29435139.
# The cells were obtained from University of North Carolina (UNC), Pediatric Preclinical Testing Program (PPT), and Coriell Institute (CI).
# qHTS cell viability assay:
# Cells were assayed in growth media at a density of 500-1,000 cells/well. Five microliters of cells were dispensed into 1,536-well, white, solid-bottom, TC-treated plates (Greiner Bio One) using a multidrop dispenser and incubated at 37 degrees C, 5% CO2, under a humidified atmosphere for 5 hours. Twenty-three nanoliters of compounds and controls (neutral control DMSO or positive control bortezomib at final concentration of 2.3 µM) were subsequently transferred by Kalypsys pintool. For primary screens, the MIPE collection was tested at 11-point dilutions (final concentrations range from 0.78 nM to 46 µM) and the NPC collection at 8-point dilutions (final concentrations range from 0.59 nM to 46 µM). Compounds tested in follow-up screens were assayed at 11-point dilutions. Cells were incubated for 48 hours, followed by addition of 3 µL of CellTiter-Glo (Promega). After a 15 min incubation at room temperature, samples were analyzed for luminescence intensity using a ViewLux High-throughput CCD imager equipped with clear filters.
# % is set by controls: 0 for no effect and ±100 for the full control effect; potency is the fitted concentration of half-maximal effect.
Compound,"activity change, negative = cytotoxic",Potency
O=S(=O)(O)CCSSCCS(=O)(=O)O,17.1%,–
CCOC(=O)N1CCN([N+]([O-])=NOc2ccc([N+](=O)[O-])cc2[N+](=O)[O-])CC1,-0.66%,–
Cc1cnn(C)c1C(=O)Nc1cc(Nc2ccc3c(C=Cc4ccccn4)n[nH]c3c2)ccc1F,-10.2%,–
CC(C)c1cc(C(C)C)c(CC(=O)NS(=O)(=O)Oc2c(C(C)C)cccc2C(C)C)c(C(C)C)c1,8.95%,–
OCCNC1CCCc2c1[nH]c1ccc(-c3ccccc3)cc21 (stereo not given),-17.8%,–
O=C(O)C=Cc1ccc(Cn2ccnc2)cc1,9.58%,–
OCC(O)C(O)C(O)CO (stereo not given),-4.59%,–
O=C(C=Cc1ccc(CN(CCO)CCc2c[nH]c3ccccc23)cc1)NO,–,2.35 µM (active)
CCn1c(=O)c2c(nc(C=Cc3ccc(OC)c(OC)c3)n2C)n(CC)c1=O,10.7%,–
Cc1cc(O)c2c(c1)C(=O)c1cccc(O)c1C2=O,10.9%,–
CN(C)c1ccc2cc(C(=O)N[C@@H](CCCN=C(N)CCl)C(=O)NCc3ccccc3)ccc2c1,-3.38%,–
CC(C)C[C@@H](C=O)NC(=O)[C@H](CC(C)C)NC(=O)[C@H](CC(C)C)NC(=O)OCc1ccccc1 (Cbz-Leu-Leu-Leu-aldehyde),–,2.96 µM (active)
CC(=O)O[C@H]1C[C@@H]2CC[C@H]3[C@H]4C[C@H]([N+]5(C)CCCCC5)[C@@H](OC(C)=O)[C@@]4(C)CC[C@@H]3[C@@]2(C)C[C@H]1N1CCCCC1,-10.5%,–
CC(C)(O)Cn1c(NC(=O)c2ccc(-c3cn[nH]c3)s2)nc2cc(CN3CCOCC3)ccc21,–,6.62 µM (active)
Cc1cnc(NC(=O)Nc2cc(Br)c(C)cc2OC[C@@H]2CNCCO2)cn1,5.55%,–
C=C1CCC2[C@](C)(CO)C(O)CC[C@]2(C)C1CC=C1C(=O)OCC1O (stereo not given in full),11.5% [at 92.7 µM],–
CNC(=O)c1ccc(Nc2cc(Nc3ccccc3S(=O)(=O)C(C)C)c3cc[nH]c3n2)nc1,-18%,–
N=c1ccn2c(n1)O[C@H]1[C@@H](O)[C@@H](CO)O[C@H]12,7.28%,–
Nc1nc2c(c(=O)[nH]1)N(C=O)[C@H](CNc1ccc(C(=O)N[C@@H](CCC(=O)O)C(=O)O)cc1)CN2,-2.07%,–
CC(C)Oc1ccc(C(=O)N[C@H](CNC(=O)CN(C)C)Cc2ccc(-c3cn4cccc([C@H](C)O)c4n3)cc2)cc1Cl,-3.31%,–

Compound,"activity change, negative = cytotoxic",Potency
CC(=O)O[C@@]12CO[C@H]1C[C@H](O)[C@@]1(C)C(=O)[C@H](O)C3=C(C)[C@@H](OC(=O)C(O)[C@@H](NC(=O)OC(C)(C)C)c4ccccc4)C[C@@](O)([C@@H](OC(=O)c4ccccc4)[C@@H]21)C3(C)C (stereo not given in full),-12.7%,–
C=C1C[C@@]2(O)O[C@@]3(C[C@H]2C(C)C)[C@H](C)CC[C@H]13,-0.202%,–
O=C(C=CC=Cc1ccc2c(c1)OCO2)N1CCCCC1,9.67%,–
NC(=O)c1ncn([C@@H]2O[C@H](CO)[C@@H](O)[C@@H]2O)c1O,3.8%,–
OC[C@H]1OC(O)C[C@@H](O)[C@H]1O (stereo not given in full),3.14%,–
COC1=C(OC)C(=O)C(CC=C(C)CCC=C(C)CCC=C(C)CCC=C(C)CCC=C(C)CCC=C(C)CCC=C(C)CCC=C(C)CCC=C(C)CCC=C(C)C)=C(C)C1=O,10.9%,–
CC(O)(C#Cc1ccc2c(c1)N(c1nc(N)ncc1Cl)CC2)c1nccs1 (stereo not given),8.32%,–
C=CC1=C(C(=O)O)N2C(=O)[C@@H](NC(=O)C(=NO)c3csc(N)n3)[C@H]2SC1,4.42%,–
Cn1cnc2c(F)c(Nc3ccc(Br)cc3F)c(C(=O)NOCCO)cc21,-16.2%,–
CC(C)OC(=O)[C@H](C)N[P@](=O)(OC[C@H]1O[C@@H](n2ccc(=O)[nH]c2=O)[C@](C)(F)[C@H]1O)Oc1ccccc1,-1.58%,–
NC[C@H]1O[C@H](O[C@H]2[C@@H](O)[C@@H](O[C@H]3O[C@H](CO)[C@@H](O)[C@H](N)[C@@H]3O)[C@H](N)C[C@@H]2N)[C@H](N)C[C@H]1O,9.63%,–
CCC(C)CCCCC(=O)N[C@@H](CCN)C(=O)NC(C(=O)N[C@H](CCN)C(=O)N[C@@H]1CCNC(=O)C([C@@H](C)O)NC(=O)[C@@H](CCN)NC(=O)[C@@H](CCN)NC(=O)[C@@H](CC(C)C)NC(=O)[C@H](Cc2ccccc2)NC(=O)[C@H](CCN)NC1=O)[C@@H](C)O (stereo partly drawn) ({Octanoyl(6-Me)}-[Dab][ξThr(3R)][dDab][dDab][Dab]F[dL][dDab][dDab][ξThr(3R)]; lactam 4-C),15.6%,–
C[C@H](NC(=O)C(C#N)=Cc1cccc(Br)n1)c1ccccc1,-19.5%,–
Cc1cc(C(=O)NOCCO)c(Nc2ccc(I)cc2F)n(C)c1=O,-24.2%,–
CC(N[C@H]1CCCC[C@H]1NC(=O)c1ccc(Cl)cc1)c1cccc2ccccc12 (stereo not given in full),-7.43%,–
COc1ccc(C(C)=O)c(O)c1,2.72%,–
COc1cc2c(Nc3ccc(Cl)c(Cl)c3F)ncnc2cc1OCC1C[C@@H]2CN(C)C[C@H]2C1,–,20.9 µM (active)
Nc1nc(=O)n([C@H]2CSC(CO)O2)cc1F (stereo not given in full),21.1%,–
C[C@@H]1C(=O)O[C@H]2CC34[C@H]5C[C@@H](C(C)(C)C)C36[C@H](OC(=O)[C@@H]6O)O[C@@]4(C(=O)O5)[C@]21O (stereo not given in full),3.42%,–
O=C1c2c(O)cccc2[C@@H]([C@@H]2O[C@H](CO)[C@@H](O)[C@H](O)[C@H]2O)c2cc(CO)cc(O)c21,-0.914%,–
